Measured values reported in PubChem BioAssay (NCATS).
Several values for one entry are separate records, joined by “and”; a condition that tells them apart may be missing. Identical values can stand only once. Records with an inconclusive call do not appear. Activity calls are given as the source filed them. Unless noted, the call rests on the fitted dose curve.

System: not listed separately
Experiment: qHTS assay for small molecule antagonists of peroxisome proliferator-activated receptor delta signaling (AID 588535; active means well fitted inhibition curve with a large enough effect in the signal ratio, with a control signal flat, not every such curve was filed as active; the % refers to the signal ratio;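 on max response: cells co-treated with a PPAR-delta agonist as stimulator during compound exposure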)
Conditions: HEK293T PPARd-UAS-bla, beta-lactamase FRET ratio, 18 h; 460 nm channel
How it was run: (§1)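 Compounds tested in titration on PPAR-delta-UAS-bla HEK293T cells grown in charcoal/dextran-stripped serum (2%); beta-lactamase activity read via CCF4 emission at 460 and 530 nm.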

Q: For `C=C(C)[C@H]1CC=C(C)C(=O)C1`, which max response is on record?
A: Its max response is 35.6% and 28.4%.

Q: Which max response does the source give for `COS(C)(=O)=O` here?
A: The max response was -15.8%.

Q: With `CC1=CC(=O)CC(C)(C)C1(O)/C=C/C(C)=C\C(=O)O` (stereo unspecified) as the compound, how does the max response read?
A: The max response was 3.87%.

Biological target: Peroxisome proliferator-activated receptor delta (Homo sapiens) (UniProt Q03181)
Experiment: as above
Conditions: HEK293T PPARd-UAS-bla, beta-lactamase FRET ratio, 18 h; series mostly up to 76.7 µM; activity change, negative = inhibition: at the top concentration
How it was run: as §1

Chain of Peroxisome proliferator-activated receptor delta (Homo sapiens) (Q03181 whole entry, looked up): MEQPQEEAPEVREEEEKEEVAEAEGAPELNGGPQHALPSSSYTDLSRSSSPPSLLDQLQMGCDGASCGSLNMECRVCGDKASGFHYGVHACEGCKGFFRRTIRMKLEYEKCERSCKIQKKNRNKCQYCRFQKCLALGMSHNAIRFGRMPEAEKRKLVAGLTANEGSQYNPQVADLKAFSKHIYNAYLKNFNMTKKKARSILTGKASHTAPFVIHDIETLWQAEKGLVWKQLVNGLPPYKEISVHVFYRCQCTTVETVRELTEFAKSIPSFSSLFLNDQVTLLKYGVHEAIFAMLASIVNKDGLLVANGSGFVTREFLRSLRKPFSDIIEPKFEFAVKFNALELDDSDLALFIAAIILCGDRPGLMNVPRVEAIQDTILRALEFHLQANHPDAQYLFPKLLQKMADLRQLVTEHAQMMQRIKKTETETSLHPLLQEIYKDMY

Q: For `C=C(C)[C@H]1CC=C(C)C(=O)C1`, which outcome is on record?
A: The outcome was “inactive”.

Q: For `COS(C)(=O)=O`, which “activity change, negative = inhibition” value is on record?
A: Its value is -23.8% (inactive).

Q: With `CC1=CC(=O)CC(C)(C)C1(O)/C=C/C(C)=C\C(=O)O` (stereo unspecified) as the compound, how does the “activity change, negative = inhibition” value read?
A: The value was -13% (inactive).

Biological target: Peroxisome proliferator-activated receptor gamma (Homo sapiens) (UniProt P37231)
Experiment: qHTS assay for small molecule agonists of peroxisome proliferator-activated receptor gamma signaling (AID 588536; active means well fitted curve in the direction sought with a large enough effect in the signal ratio, with a control signal flat, not every such curve was filed as active; the % refers to the signal ratio;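 further: 0% = DMSO basal wells and 100% = rosiglitazone at 2 µM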)
Conditions: HEK293 PPARg-UAS-bla, beta-lactamase ratio, 16 h, percent of rosiglitazone response, DMSO as zero; series mostly up to 76.7 µM; activation: at the top concentration
How it was run: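 Cells were plated and held 6–6.5 h at 37 C, then compounds were added as a titration series. After a further 16 h, CCF4 dye was loaded for 2 h at room temperature and emission at 460/530 nm recorded.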

Chain of Peroxisome proliferator-activated receptor gamma (Homo sapiens) (P37231 whole entry, looked up): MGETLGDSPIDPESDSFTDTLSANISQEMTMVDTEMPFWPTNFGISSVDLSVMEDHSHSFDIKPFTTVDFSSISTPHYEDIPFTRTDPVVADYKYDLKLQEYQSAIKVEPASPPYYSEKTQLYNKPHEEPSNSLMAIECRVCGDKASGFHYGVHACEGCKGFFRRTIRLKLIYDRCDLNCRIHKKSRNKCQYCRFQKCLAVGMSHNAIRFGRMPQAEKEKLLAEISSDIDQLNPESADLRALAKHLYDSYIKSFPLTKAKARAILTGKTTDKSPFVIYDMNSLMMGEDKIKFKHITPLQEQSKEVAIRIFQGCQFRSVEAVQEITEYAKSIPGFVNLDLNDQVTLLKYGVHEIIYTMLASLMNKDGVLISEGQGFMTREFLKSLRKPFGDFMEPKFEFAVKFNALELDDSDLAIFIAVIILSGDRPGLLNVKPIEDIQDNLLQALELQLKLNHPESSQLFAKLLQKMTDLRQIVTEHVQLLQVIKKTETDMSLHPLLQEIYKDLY

Q: Which “activation” value does the source give for `Cc1occc(=O)c1O` here?
A: The value was -0.335% (inactive).

Q: With `C=C(C)[C@H]1CC=C(C)C(=O)C1` as the compound, how does the outcome read?
A: The outcome was “inactive”.

Q: For `COS(C)(=O)=O`, which “activation” value is on record?
A: The value was 2.96% (inactive).

Q: For `CC1=CC(=O)CC(C)(C)C1(O)/C=C/C(C)=C\C(=O)O` (stereo unspecified), which “activation” value is on record?
A: The value was 0.862% (inactive).

Q: With `C=CC(C)(O)CCC=C(C)C` (stereo unspecified) as the compound, how does the outcome read?
A: Its outcome is “inactive”.

Biological target: Vitamin D3 receptor (Homo sapiens) (UniProt P11473)
Experiment: qHTS assay for small molecule antagonists of vitamin D receptor signaling (AID 588541);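 further: receptor activated by calcitriol during compound treatment; on the % scale 0 is the no-effect control and ±100 the full control effect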
Conditions: HEK293T VDR-UAS-bla, beta-lactamase ratio, antagonist mode; series mostly up to 76.7 µM; activity change, negative = inhibition: at the top concentration
How it was run: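 VDR-UAS-bla HEK293T cells (2000/well, 2% charcoal-stripped FBS) were treated with titrated compounds plus 1-alpha,25-dihydroxyvitamin D3 (50 nM or 3 nM final) for 16 h at 37 C. CCF4 beta-lactamase fluorescence was read; Hill fits gave IC50.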

Chain of Vitamin D3 receptor (Homo sapiens) (P11473 whole entry, looked up): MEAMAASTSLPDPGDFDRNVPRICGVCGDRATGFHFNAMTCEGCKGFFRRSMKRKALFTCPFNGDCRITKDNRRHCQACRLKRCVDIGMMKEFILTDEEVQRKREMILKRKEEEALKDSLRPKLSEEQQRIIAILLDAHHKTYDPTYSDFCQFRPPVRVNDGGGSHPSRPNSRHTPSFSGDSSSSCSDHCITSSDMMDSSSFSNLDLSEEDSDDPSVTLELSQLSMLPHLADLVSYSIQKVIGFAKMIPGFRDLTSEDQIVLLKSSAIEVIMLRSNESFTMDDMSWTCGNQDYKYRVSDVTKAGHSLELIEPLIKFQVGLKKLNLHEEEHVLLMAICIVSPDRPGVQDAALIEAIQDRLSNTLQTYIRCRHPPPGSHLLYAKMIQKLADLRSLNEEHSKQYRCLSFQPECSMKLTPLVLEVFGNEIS

Q: Which “activity change, negative = inhibition” value does the source give for `Cc1occc(=O)c1O` here?
A: Its value is 0.129% (inactive).

Q: For `C=C(C)[C@H]1CC=C(C)C(=O)C1`, which outcome is on record?
A: The outcome was “inactive”.

Q: With `COS(C)(=O)=O` as the compound, how does the “activity change, negative = inhibition” value read?
A: The value was -3.99% (inactive).

Q: For `CC1=CC(=O)CC(C)(C)C1(O)/C=C/C(C)=C\C(=O)O` (stereo unspecified), which “activity change, negative = inhibition” value is on record?
A: Its value is -6.22% (inactive).

Q: Which outcome does the source give for `C=CC(C)(O)CCC=C(C)C` (stereo unspecified) here?
A: Its outcome is “inactive”.

Biological target: Vitamin D3 receptor (Homo sapiens) (UniProt P11473)
Experiment: qHTS assay for small molecule agonists of vitamin D receptor signaling (AID 588543);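 further: 0% = DMSO basal and 100% = reference agonist control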
Conditions: HEK293T VDR-UAS-bla, beta-lactamase ratio, 16 h; series mostly up to 76.8 µM; activation: at the top concentration
How it was run: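 qHTS in agonist mode: compound titrations stimulate a VDR-driven β-lactamase reporter in HEK293T cells over 16 h at 37 °C. Response normalized to 50 nM 1α,25-dihydroxyvitamin D3 = 100%, DMSO = 0%; Hill fitting gives EC50 and maximal response.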

Q: With `Cc1occc(=O)c1O` as the compound, how does the “activation” value read?
A: Its value is 1.24% (inactive).

Q: Which outcome does the source give for `C=C(C)[C@H]1CC=C(C)C(=O)C1` here?
A: Its outcome is “inactive”.

Q: With `COS(C)(=O)=O` as the compound, how does the “activation” value read?
A: The value was -2.98% (inactive).

Q: For `CC1=CC(=O)CC(C)(C)C1(O)/C=C/C(C)=C\C(=O)O` (stereo unspecified), which “activation” value is on record?
A: Its value is 0.576% (inactive).

Q: With `C=CC(C)(O)CCC=C(C)C` (stereo unspecified) as the compound, how does the outcome read?
A: Its outcome is “inactive”.

System: not listed separately
Experiment: qHTS assay for small molecule agonists of retinoid X receptor alpha signaling (AID 588544);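 on activation: 0% = DMSO basal wells and 100% = reference agonist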
Conditions: HEK293T RXRa-UAS-bla, beta-lactamase reporter, 18 h; 530 nm emission

Q: Which max response does the source give for `Cc1occc(=O)c1O` here?
A: The max response was -12.3%.

Q: With `C=C(C)[C@H]1CC=C(C)C(=O)C1` as the compound, how does the max response read?
A: Its max response is 2.29% and 4.34%.

Q: Which max response does the source give for `COS(C)(=O)=O` here?
A: The max response was -12%.

Q: Which max response does the source give for `CC1=CC(=O)CC(C)(C)C1(O)/C=C/C(C)=C\C(=O)O` (stereo unspecified) here?
A: Its max response is -10.1%.

Q: With `C=CC(C)(O)CCC=C(C)C` (stereo unspecified) as the compound, how does the max response read?
A: The max response was -15.4% and -5.89%.

Biological target: Retinoic acid receptor RXR-alpha (Homo sapiens) (UniProt P19793)
Experiment: as above
Conditions: HEK293T RXRa-UAS-bla, beta-lactamase reporter, 18 h; series mostly up to 76.7 µM; activation: at the top concentration

Chain of Retinoic acid receptor RXR-alpha (Homo sapiens) (P19793 whole entry, looked up): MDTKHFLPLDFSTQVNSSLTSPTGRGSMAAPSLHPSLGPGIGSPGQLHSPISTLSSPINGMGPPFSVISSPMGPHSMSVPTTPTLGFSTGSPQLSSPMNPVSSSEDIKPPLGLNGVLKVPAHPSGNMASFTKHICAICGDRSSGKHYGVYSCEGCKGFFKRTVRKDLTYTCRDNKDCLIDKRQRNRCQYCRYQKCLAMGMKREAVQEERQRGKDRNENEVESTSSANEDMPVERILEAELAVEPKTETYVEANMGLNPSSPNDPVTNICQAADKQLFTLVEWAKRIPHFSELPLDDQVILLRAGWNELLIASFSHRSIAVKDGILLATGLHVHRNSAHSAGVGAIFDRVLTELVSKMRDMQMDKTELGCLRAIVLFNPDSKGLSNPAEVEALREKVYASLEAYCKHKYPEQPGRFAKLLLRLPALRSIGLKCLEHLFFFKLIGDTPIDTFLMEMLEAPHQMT

Q: Which “activation” value does the source give for `Cc1occc(=O)c1O` here?
A: Its value is 2.02% (inactive).

Q: Which outcome does the source give for `C=C(C)[C@H]1CC=C(C)C(=O)C1` here?
A: Its outcome is “inactive”.

Q: Which “activation” value does the source give for `COS(C)(=O)=O` here?
A: Its value is 5.93% (inactive).

Q: Which “activation” value does the source give for `CC1=CC(=O)CC(C)(C)C1(O)/C=C/C(C)=C\C(=O)O` (stereo unspecified) here?
A: The value was 8.16% (inactive).

Q: For `C=CC(C)(O)CCC=C(C)C` (stereo unspecified), which outcome is on record?
A: Its outcome is “inactive”.

Biological target: Thyroid hormone receptor beta (Homo sapiens) (UniProt P10828)
Experiment: qHTS assay for small molecule agonists of thyroid hormone receptor beta signaling (AID 588545);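 further: 0% = DMSO only and 100% = 10 nM T3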
Conditions: TR-UAS-bla GripTite HEK 293, beta-lactamase ratio, agonist mode, 18 h, percent of T3 response, DMSO as zero; series mostly up to 76.7 µM; activation: at the top concentration
How it was run: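 Stimulation of a TR-driven beta-lactamase reporter was quantified in GripTite HEK 293 cells. Compound series ran for 18 hrs; curves were normalized to T3 and DMSO controls and fitted to yield EC50.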

Chain of Thyroid hormone receptor beta (Homo sapiens) (P10828 whole entry, looked up): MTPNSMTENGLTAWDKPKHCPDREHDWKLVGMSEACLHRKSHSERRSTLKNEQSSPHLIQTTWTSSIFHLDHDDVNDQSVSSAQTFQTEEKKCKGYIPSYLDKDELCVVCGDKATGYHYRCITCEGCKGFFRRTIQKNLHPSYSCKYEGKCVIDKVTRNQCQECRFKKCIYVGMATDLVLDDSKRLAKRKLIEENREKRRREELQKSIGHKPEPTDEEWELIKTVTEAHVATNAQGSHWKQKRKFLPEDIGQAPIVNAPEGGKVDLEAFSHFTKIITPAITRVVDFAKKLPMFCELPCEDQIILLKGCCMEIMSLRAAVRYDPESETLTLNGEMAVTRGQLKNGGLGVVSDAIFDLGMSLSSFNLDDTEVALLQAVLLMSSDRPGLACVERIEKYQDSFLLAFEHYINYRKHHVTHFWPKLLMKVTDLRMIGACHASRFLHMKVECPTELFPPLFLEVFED

Q: For `Cc1occc(=O)c1O`, which “activation” value is on record?
A: The value was -9.31% (inactive).

Q: With `C=C(C)[C@H]1CC=C(C)C(=O)C1` as the compound, how does the outcome read?
A: The outcome was “inactive”.

Q: With `COS(C)(=O)=O` as the compound, how does the “activation” value read?
A: Its value is -20.9% (inactive).

Q: With `CC1=CC(=O)CC(C)(C)C1(O)/C=C/C(C)=C\C(=O)O` (stereo unspecified) as the compound, how does the “activation” value read?
A: Its value is -3.2% (inactive).

Q: Which “activation” value does the source give for `C=CC(C)(O)CCC=C(C)C` (stereo unspecified) here?
A: The value was -10.6% (inactive).

System: not listed separately
Experiment: qHTS assay for small molecule antagonists of retinoid X receptor alpha signaling (AID 588546);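 further: cells stimulated with 9-cis-retinoic acid as agonist; on the % scale 0 is the no-effect control and ±100 the full control effect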
Conditions: HEK293T RXRa-UAS-bla, beta-lactamase ratio, antagonist mode; measured here: W530 green channel, cytotoxicity proxy
How it was run: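 Beta-lactamase reporter inhibition, read as CCF4 fluorescence ratio (ex 405, em 460/530 nm) after 2 h at RT. HEK293T UAS-bla cells, 2500/well, were stimulated with 9-cis-RA at 500 or 100 nM final alongside test compound for 18 h at 37 C.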

Q: With `Cc1occc(=O)c1O` as the compound, how does the max response read?
A: Its max response is -0.914%.

Q: With `C=C(C)[C@H]1CC=C(C)C(=O)C1` as the compound, how does the max response read?
A: The max response was -6.91% and -9.16%.

Q: For `COS(C)(=O)=O`, which max response is on record?
A: The max response was -12.9%.

Q: For `CC1=CC(=O)CC(C)(C)C1(O)/C=C/C(C)=C\C(=O)O` (stereo unspecified), which max response is on record?
A: The max response was -3.21%.

Q: Which max response does the source give for `C=CC(C)(O)CCC=C(C)C` (stereo unspecified) here?
A: The max response was -4.18% and -11.2%.
